Sampled rows, rich in hits. Any-hit rate of the full collection: about 2.9%.
ATXN viability = viability counter-screen for ATXN expression inhibitors; 400,000 tested, 0.49% active; Potency, µM (top dose mostly 56.7 µM), hits mostly cytotoxic; S2 cells (HEK-293 line with an ATXN2-luciferase reporter) viability, CellTiter-Fluor protease fluorescence, 24 h; AID 651635; further: nearly all actives have a fitted effect of over 40% in size
Nrf2 inh = Nrf2 pathway inhibition; A549 ARE-Fluc reporter, luciferase luminescence, 18-24 h; Potency, µM (highest dose often 46 µM), for inactives: at the top dose activity change, negative = inhibition, hits mostly inhibitors; 360,000 tested, 2.1% active; further: on the % scale 0 is the no-effect control and ±100 the full control effect; nearly all actives have a fitted effect of over 60% in size
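Nrf2 function is reported as luminescence of an ARE-controlled luciferase in A549 cells. Compounds were tested at several concentrations, and a CellTiter-Fluor read on the same wells flagged cytotoxicity.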
A549 viability = kills or reduces viability of A549 cells in Nrf2 counter-screen; A549 ARE-Fluc cells, CellTiter-Fluor viability, 18-24 h; Potency, µM (series often up to 46 µM), inactives show at the highest dose activity change, negative = cytotoxicity, hits mostly inhibitors; 390,000 tested, 0.16% active; further: on the % scale 0 is the no-effect control and ±100 the full control effect
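A549 ARE_Fluc cells in 5% FBS OPTI-MEM were exposed to compounds in concentration-response for 18-24 h at 37 deg C. Viability was read by CellTiter-Fluor fluorescence (Ex 405/Em 525) after 30 min, before the luciferase read.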
Nrf2 activator = activates Nrf2 signaling. AREc32 ARE-luciferase reporter (MCF7-derived line), luminescence, 24 h. Potency, µM (highest dose often 46.1 µM), without a hit: at the highest dose activation, most hits filed as activators. 410,000 tested, 0.31% active. AID 624171; further: % of control where 0% means no effect; nearly all actives have a fitted effect of over 65% in size
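AREc32 cells carrying an ARE-driven firefly luciferase reporter were seeded at 1000 cells/well in OPTI-MEM with 5% FBS, then exposed to compound for 24 hr at 37 deg C. Luminescence was read with Steady-Glo after 30 min at RT.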
ATXN2 expr inh = inhibitors of ATXN2 expression; HEK-293 ATXN2-luciferase reporter, luminescence, 24 h; Potency, µM (titrated, usually from 57 µM), for inactives: at the top dose activity change, negative = inhibition, hits mostly inhibitors; 360,000 tested, 0.72% active; further: on the % scale 0 is the no-effect control and ±100 the full control effect; nearly all actives have a fitted effect of over 55% in size
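ATXN2-luciferase reporter cells (luciferase flanked by upstream and downstream ATXN2 gene portions) were treated 24 h at 37 °C with compounds at up to 57 uM. SteadyGlo luminescence gave expression; GF-AFC fluorescence gave viability.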
Active calls of the source: *; i = inactive; ? = inconclusive; . = no result given; ! = not active in a repeat; [ ] = remark or other dose. The call rests on the fitted dose curve; in most records, active means well fitted curve in the direction sought with a large enough effect; inconclusive means small, poorly fitted or top-dose-only effect, or another doubt; inactive means no such curve, though single readings can be large; an effect the other way counts as inactive or inconclusive. Potency means the concentration at half of the fitted maximal effect.

SMILES	ATXN viability	Nrf2 inh	A549 viability	Nrf2 activator	ATXN2 expr inh
CCOC(=O)CCC(=O)Nc1ccc(S(=O)(=O)N2CCc3ccccc32)cc1	i	3.0%	0.2%	0.2%	0.4%
NC(=O)CC(NC(=O)Cc1cccc2ccccc12)c1ccc(N2CCCCCC2)c([N+](=O)[O-])c1 (configuration not stated)	?	-8.5%	-4.4%	0.4%	-12.5%
O=C(O)c1ccc(-c2c[nH]c3ncc(-c4ccccc4)cc23)cc1C1CCCC1	.	.	.	.	3.9%
CCCN(CCC)S(=O)(=O)c1ccc(C(=O)N2CCCc3ccccc32)cc1	i	18.4µM*	-22.4%	-0.4%	-3.1%
COc1ccc(S(=O)(=O)Cc2ccc(C(=O)NC3CC3)o2)cc1	i	1.3%	-7.4%	-1.0%	4.0%
COC(=O)c1ccc(Nc2nnc(-c3ccc(C)c(S(=O)(=O)N4CCN(C)CC4)c3)c3ccccc23)cc1	.	-19.3%	-12.0%	9.9%	.
Nc1ncnc2c1ncn2[C@@H]1O[C@H](CNC(=O)OC[C@@H](N)Cc2ccccc2)[C@@H](O)[C@H]1O	i	.	.	0.1%	-8.7%
C#CCN(C[C@@H]1[C@@H](OC(=O)NCCCCCC)[C@@H](OC(=O)NCCCCCC)Cn2c(=O)ccc(=O)n21)S(=O)(=O)c1ccc(C)cc1	3.98µM*	.	.	?	3.55µM*
O=C(O)Cn1c(=O)n(Cc2ccc(Br)cc2F)c(=O)c2ccc(Cl)cc21	i	.	.	.	2.0%
COC(=O)C1CCCCN1Cc1ccc2c(c1)CN(C(=O)c1csc(-c3cccs3)n1)CCO2 (configuration not stated)	i	.	.	.	.
CCOC(=O)CSC1=NC(=O)/C(=C/c2ccc(OC)cc2)S1	7.94µM*	5.7%	?	9.5%	7.08µM*
COCCCNC(=O)CSc1nc(-c2cccc(F)c2)[nH]c1-c1ccccc1	i	14.6µM*	-23.8%	0.1%	-16.5%
COc1ccc(-c2nnc(SCC(=O)N(Cc3ccccc3)C(C)(C)C)o2)cc1OC	?	23.1µM*	-16.4%	-0.5%	?
COc1cc(CNc2ccc(CNc3ncn[nH]3)cc2)ccc1OCC(=O)NC(C)(C)C	i	16.4µM*	-1.2%	0.8%	-17.5%
Cc1c(Cl)cccc1N1CC(c2nc3ccccc3n2Cc2ccccc2F)CC1=O (configuration not stated)	31.6µM*	?	-12.9%	-0.4%	0.0%
N#Cc1c(NC(=O)c2cc(-n3cnnc3)ccc2Cl)sc2c1CCCC2	i	23.1µM*	-18.4%	11.4%	-2.7%
CCC1CCCCN1S(=O)(=O)c1ccc(C(=O)Nc2nnc(-c3ccccc3Cl)o2)cc1 (configuration not stated)	?	5.17µM*	?	-0.2%	?
CCc1ccc(/C=C2\SC(=S)N(CCC(=O)NCCCN3CCOCC3)C2=O)cc1	?	?	?	24.9%	50.2%
COc1ccc(C)cc1NC(=O)COC(=O)c1c(C)nn(-c2ccccc2)c1C	?	?	-12.2%	2.4%	22.4µM*
COc1ccc(NC(=O)c2cc(CC(C)C)nc3ccccc23)cc1	i	?	0.3%	-2.3%	.
O=C(Oc1c(Cl)cc(Cl)c2cccnc12)c1cccc([N+](=O)[O-])c1	i	?	-17.2%	22.5%	20µM*
COC(=O)C(CC(C)C)NS(=O)(=O)c1ccccc1Br (configuration not stated)	.	?	-3.0%	.	.
CC#CCn1c(N2CCC[C@@H](N)C2)nc2c1c(=O)n(Cc1nc(C)c3ccccc3n1)c(=O)n2C	.	.	.	.	-19.2%
NC(=O)CC(NC(=O)c1ccccc1)c1ccc(N2CCN(c3ccccc3)CC2)c([N+](=O)[O-])c1 (configuration not stated)	?	?	-4.8%	-0.7%	-30.2%
CCC(=O)N1c2ccc(S(=O)(=O)N3CCN(c4cc(C)ccc4C)CC3)cc2CC1C (configuration not stated)	i	16.4µM*	6.4%	-1.3%	-9.5%
SMILES	ATXN viability	Nrf2 inh	A549 viability	Nrf2 activator	ATXN2 expr inh
O=C(Cn1cnc2onc(-c3ccc(F)cc3)c2c1=O)Nc1ccc(F)c(Cl)c1	i	?	-25.9%	-0.8%	8.7%
O=C(COc1ccc(Cl)cc1Cl)NCC1(N2CCOCC2)CCCCC1	i	23.1µM*	-0.5%	0.1%	?
O=C(CSc1nc(-c2ccc(F)cc2)[nH]c1-c1ccc(F)cc1)Nc1ccc2c(c1)OCO2	?	16.4µM*	?	3.6%	?
Cc1cccc(C(=O)Nc2ccc(C(=O)N/N=C/c3cccnc3)cc2)c1	i	?	-8.9%	-0.3%	-0.2%
COc1cc(Cl)c(C)cc1NS(=O)(=O)c1c(C)nc2sccn2c1=O	.	-12.3%	-0.4%	0.2%	.
COc1cccc(C(=O)/C=C2\Sc3ccccc3N2C)c1	.	?	-2.5%	5.3%	?
COc1ccc([C@H]2/C=C\CN(C(=O)C3CCCC3)[C@@H](C)C(=O)N2Cc2ccc(F)cc2)cc1	20µM*	-4.5%	-13.3%	-0.1%	?
CS(=O)(=O)c1ccccc1-c1nnc(NC(=O)c2ccc(S(=O)(=O)N3CCCC3)cc2)o1	i	-4.6%	1.1%	-0.7%	-1.2%
COc1ccc(NC(=O)C2CCCN(S(=O)(=O)c3ccc4c(c3)CC(C)N4C(C)=O)C2)cc1 (configuration not stated)	i	?	-1.8%	0.1%	-18.2%
C=CCn1c(C)cc(C(=O)CN2C(=O)NC3(CCCc4ccccc43)C2=O)c1C (configuration not stated)	i	-2.2%	9.8%	3.0%	9.4%
CCS(=O)(=O)c1ncc(Cl)c(C(=O)Nc2ccc(C)cc2)n1	.	?	?	-2.8%	?
COc1c[nH]n(C2CCCCC2)c(=O)c1=O	22.4µM*	.	-2.0%	-0.6%	0.0%
C=CCN=C1NN=C(c2cc(C)n(CC=C)c2C)CS1	i	?	-0.3%	-1.0%	26.7µM*
O=C(Nc1c(C(=O)N2CCN(c3ccccc3F)CC2)oc2ccccc12)c1ccc(Br)o1	.	23.1µM*	-9.5%	0.7%	.
CCC(CO)Oc1cc(NCc2ccc(C(C)(C)C)cc2)c2ncn(C(C)C)c2c1 (configuration not stated)	31.6µM*	?	?	-2.1%	?
Cc1cc(C(=O)CSc2nc3ccc(Cl)cc3[nH]2)c(C)n1CC1CCCO1 (configuration not stated)	i	13µM*	-26.9%	3.8%	-32.9%
COc1ccc(NC(=S)NC(NC(=O)c2cccc3ccccc23)C(Cl)(Cl)Cl)c([N+](=O)[O-])c1 (configuration not stated)	i	25.9µM*	?	0.8%	-22.0%
O=[N+]([O-])c1cccc(-c2nc(-c3ccccc3)no2)c1	i	?	14.8%	3.98µM*	19.1%
CCc1ccc(C2Sc3ccccc3NC3=C2C(=O)c2ccccc23)cc1 (configuration not stated)	28.2µM*	?	?	0.6%	-37.2%
CC1C(=O)Nc2ccc(S(=O)(=O)Nc3ccccc3Br)cc2NC1=O (configuration not stated)	i	16.4µM*!	1.5%	-0.4%	3.0%
CCOC(=O)N1CCN(c2ccc(S(=O)(=O)N3CCOCC3)cn2)CC1	i	?	0.0%	-0.8%	-1.5%
Cc1cc2c(s1)c1cnn(Cc3ccc(-n4cncn4)cc3)c(=O)c1n2C	.	-24.5%	-1.4%	.	.
CCOc1ccc(CNC(=O)CCCn2c(=O)c3cccn3c3cccnc32)cc1	.	-0.4%	5.2%	2.7%	.
COc1cc(CNc2ccc(N3CCOCC3)cc2)ccc1OCC(=O)NC(C)(C)C	i	16.4µM*	-2.0%	2.8%	.
CCCC(=O)N1CCN(c2ccc(NC(=O)c3ccc(N4CCCC4)c([N+](=O)[O-])c3)cc2Cl)CC1	i	-11.4%	-6.5%	-1.1%	-17.8%
CCOc1ccc(NC(=O)Cn2c(=O)n(Cc3ccccc3)c(=O)c3c4c(sc32)CN(C(C)=O)CC4)cc1	i	-14.4%	-5.1%	3.9%	-12.6%
Cc1ccc(S(=O)(=O)c2nnn3c2nc(Nc2ccc(C(C)C)cc2)c2sccc23)cc1C	.	20.6µM*	-0.2%	-1.5%	.

Assay outcomes as filed in PubChem.
